Assay [1] in a line: C. neoformans lysis by adenylate kinase leakage – AK release luminescence, cherry-picks, dose response (AID 687000;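 active means fitted dose curve reaches 40% lysis signal rise at or below the highest valid concentration tested for that sample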;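 further: luminescent detection of adenylate kinase leaking from lysed yeast; 0% = median neutral control signal and 100% = double that signal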).
A short description of assay [2]: viability loss in HepG2 hepatoma cells – cell-based, cherry-picks, set 2, cytotoxicity control, dose response (AID 687002).
A short description of assay [3]: viability loss in HeLa cells – cell-based, ATP luminescence, cherry-pick samples, cytotoxicity control, dose response (AID 687004;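 active means a fitted half-maximal concentration no higher than twice the top valid tested dose, with signal falling as cells die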;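 further: 0% = neutral control median and -100% = staurosporine 10 µM control median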).
Assay [4] can be described thus: toxicity toward HepG2 liver cells – cell-based, plate reader, cherry-pick, antagonist series, cytotoxicity control, dose response (AID 743416; call rule not given here;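 further: 0% = neutral control wells and -100% = positive control wells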).

Entries with a potency or affinity are not part of this list. Unmarked numbers belong to inactive results. Active and inactive are the calls of the source.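 How the source made its calls, unless noted: active means a dose-response fit showing signal loss, with half-maximal concentration no higher than twice the top tested dose; inconclusive means flat fit between 30% and 70% signal loss, or poor fit; inactive means the rest.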

In the case of `O=C(C[C@H]1CC[C@H]2[C@@H](COC[C@H](O)CN2Cc2cc(F)cc(F)c2)O1)Nc1nccs1`, the compound was called inactive in assay [1], in assay [2] and in assay [3].
As to `O=C(CN(c1ccccc1)S(=O)(=O)c1ccc(F)cc1)NC1CCCCCC1`, the result in assay [1], in assay [2] and in assay [3] was inactive.
For the compound `O=C(C[C@@H]1CC[C@@H](NC(=O)c2cccnc2)[C@@H](CO)O1)NCCN1CCCCC1`, the call in assay [1], in assay [2] and in assay [3] was inactive.
On to `Cc1ccc(C2CC(c3cccs3)=NN2C(=O)c2ccc(Br)o2)cc1` (stereo unspecified), for which the outcome in assay [1], in assay [2] and in assay [3] was inactive.
Turning to `Cc1c(Cl)cccc1NC(=O)C1NC(=O)CC1c1ccccc1` (stereo unspecified), the outcome in assay [1], in assay [2] and in assay [3] was inactive.
For the compound `CC(=O)c1ccc(N2CCN(C(=O)Cc3cccs3)CC2)cc1`, the compound was classed as inactive in assay [1], in assay [2] and in assay [3].
For the compound `COc1ccc(N2CCN(C(=O)CSc3ncnc4c3cnn4-c3ccccc3C)CC2)cc1`, the compound was classed as inactive in assay [1], in assay [2] and in assay [3].
In the case of `O=C(CCN1CCCCC1)NCC[C@@H]1CC[C@H](NC(=O)c2ccc(F)cc2)[C@@H](CO)O1`, the compound was classed as inactive in assay [1], in assay [2] and in assay [3].
Take `C[C@H](CO)N1C[C@H](C)[C@H](CN(C)C(=O)NC2CCCCC2)OCCCC[C@H](C)Oc2ccc(NS(=O)(=O)c3cn(C)cn3)cc2C1=O`: the result in assay [1], in assay [2] and in assay [3] was inactive.
Regarding `O=C(COc1ccc2c(c1)CCC2)NCc1ccccc1`, the outcome in assay [1], in assay [2] and in assay [3] was inactive.
`O=C(CN(c1ccc(F)cc1)S(=O)(=O)c1ccccc1)NC1CC2CCC1C2` (stereo unspecified): the call in assay [1], in assay [2] and in assay [3] was inactive.
Regarding `CCN(CC)C(=O)CSc1ncnc2c1cnn2-c1ccccc1`, the compound was classed as inactive in assay [1], in assay [2] and in assay [3].
For `CCC(=O)Nc1ccc2c(c1)OC[C@H](C)N(C(=O)c1ccc(F)cc1)C[C@@H](C)[C@@H](OC)CN(C)C2=O`, the call in assay [1], in assay [2] and in assay [3] was inactive.
In the case of `Cc1cccc(C)c1NC(=O)C1CCCN1C(=O)OC(C)(C)C` (stereo unspecified), the compound was classed as inactive in assay [1], in assay [2] and in assay [3].
Take `C[C@H]1CN([C@@H](C)CO)C(=O)c2cc(C#CCN(C)C)cnc2O[C@@H]1CN(C)C(=O)Nc1cccc(F)c1`: the result in assay [1], in assay [2] and in assay [3] was inactive.
As to `C[C@H]1CN([C@@H](C)CO)C(=O)c2cc(-c3ccccc3)cnc2O[C@@H]1CN(C)C(=O)c1ccccn1`, the compound was classed as inactive in assay [1], in assay [2] and in assay [3].
`Cc1ccc(C(=O)Nc2ccc3ncccc3c2)cc1`: the call in assay [1], in assay [2] and in assay [4] was inactive.
Consider `O=C(NC(=S)Nc1ccc(N2CCOCC2)cc1)c1cccc([N+](=O)[O-])c1`, for which the compound was called inactive in assay [1], in assay [2] and in assay [3].
`Fc1cccc(CCN2C(=S)NC[C@@H]2Cc2ccccc2)c1`: the outcome in assay [1], in assay [2] and in assay [3] was inactive.
For `O=C(Oc1ccc2c3c(c(=O)oc2c1)CCCC3)c1ccco1`, the call in assay [1], in assay [2] and in assay [3] was inactive.
Turning to `CCOC(=O)NCc1ccc2[nH]c(C)cc2c1`, the call in assay [1], in assay [2] and in assay [3] was inactive.
In the case of `c1ccc(-n2ncc3c(NCc4ccc5c(c4)OCO5)ncnc32)cc1`, the compound was called inactive in assay [1], in assay [2] and in assay [3].
Turning to `Cc1ccc(N(CC(=O)NCCSCc2ccco2)S(=O)(=O)c2ccc(F)cc2)cc1`, the result in assay [1], in assay [2] and in assay [3] was inactive.
For the compound `CCCNC(=O)C[C@H]1CC[C@H]2[C@@H](COC[C@@H](O)CN2S(=O)(=O)c2ccc(Oc3ccccc3)cc2)O1`, the compound was called inactive in assay [1], in assay [2] and in assay [3].
Regarding `COc1ccc(NC(=O)N(C)C[C@H]2OCCCC[C@@H](C)Oc3ccc(NC(=O)c4ccccc4)cc3C(=O)N([C@H](C)CO)C[C@H]2C)cc1`, the outcome in assay [1], in assay [2] and in assay [3] was inactive.
As to `Cc1noc(C)c1S(=O)(=O)Nc1ccc2c(c1)C(=O)N([C@@H](C)CO)C[C@@H](C)[C@H](CN(C)Cc1ccc3c(c1)OCO3)OCCCC[C@H](C)O2`, the compound was classed as inactive in assay [1], in assay [2] and in assay [3].
With `C[C@H]1CN([C@@H](C)CO)C(=O)CCCn2cc(nn2)CO[C@@H]1CN(C)Cc1ccc(C(F)(F)F)cc1`, the outcome in assay [1], in assay [2] and in assay [3] was inactive.
`Cc1ccc(C2CCN(C(=S)NC3CCCCC3)C2)cc1` (stereo unspecified): the call in assay [1], in assay [2] and in assay [3] was inactive.
As for `Cc1ccccc1-n1ncc2c(SCC(=O)N3c4ccccc4CC3C)ncnc21` (stereo unspecified), the result in assay [1], in assay [2] and in assay [3] was inactive.
`C[C@H](CO)N1C[C@H](C)[C@@H](CN(C)Cc2ccc(Oc3ccccc3)cc2)Oc2ccc(NC(=O)Nc3ccc4c(c3)OCO4)cc2C1=O`: the call in assay [1], in assay [2] and in assay [3] was inactive.
For the compound `CC(C)CC#Cc1cnc2c(c1)C(=O)N([C@@H](C)CO)C[C@@H](C)[C@@H](CN(C)C(=O)c1cccc(F)c1)O2`, the outcome in assay [1], in assay [2] and in assay [3] was inactive.
Turning to `Cc1ccccc1-n1ncc2c(SCC(=O)NCc3cccs3)ncnc21`, the compound was classed as inactive in assay [1], in assay [2] and in assay [3].
Turning to `COc1ccc(CN(C)C[C@@H]2Oc3ccc(NC(=O)C4CC4)cc3C(=O)N([C@@H](C)CO)C[C@H]2C)cc1`, the compound was classed as inactive in assay [1], in assay [2] and in assay [3].
Take `O=S1(=O)CCC(N=Cc2cc(Br)ccc2O)C1` (stereo unspecified): the outcome in assay [1], in assay [2] and in assay [3] was inactive.
Turning to `CNC[C@@H]1OCCCC[C@@H](C)Oc2ccc(NC(=O)NC(C)C)cc2C(=O)N([C@@H](C)CO)C[C@H]1C`, the compound was classed as inactive in assay [1], in assay [2] and in assay [3].
Take `COc1ccccc1-c1ccc([C@H]2[C@H](C#N)N(C(=O)C3CC3)[C@H]2CO)cc1`: the compound was called inactive in assay [1], in assay [2] and in assay [3].
`COC(=O)C1=C(C)N(Cc2ccc(Cl)cc2)C(=S)NC1c1cccc(Cl)c1` (stereo unspecified): in assay [2], the outcome was inactive.
Regarding `Cc1ccc(-n2ncc3c(SCC(=O)NNC(=O)C(C)C)ncnc32)cc1`, the compound was called inactive in assay [1], in assay [2] and in assay [3].
Take `Cc1cccc(-c2ccc([C@@H]3[C@@H](CO)N4CCCCN(S(=O)(=O)c5ccccc5C)C[C@@H]34)cc2)c1`: the call in assay [1], in assay [2] and in assay [3] was inactive.
For the compound `C[C@H](CO)N1C[C@H](C)[C@H](CN(C)Cc2ccccc2F)Oc2cc(C3=CCCC3)ccc2S1(=O)=O`, the compound was called inactive in assay [1] and in assay [3].
On to `Cc1cccc(C)c1NC(=O)CN(C)C(=O)CC1CC2CCC1C2` (stereo unspecified), for which the result in assay [1], in assay [2] and in assay [3] was inactive.
Consider `CCC(C)c1ccc(NC(=S)N2CCN(c3ccccn3)CC2)cc1` (stereo unspecified), for which the outcome in assay [1], in assay [2] and in assay [3] was inactive.
For the compound `CN(C)CCCn1c(=O)n(C2CCCCC2)c(=O)c2c3c(sc21)CCCCC3`, the compound was called inactive in assay [1], in assay [2] and in assay [3].
Consider `O=C(CN1CCOCC1)N[C@@H]1CC[C@@H](CCNC(=O)C2CCC2)O[C@@H]1CO`, for which the result in assay [1], in assay [2] and in assay [3] was inactive.
Regarding `Cc1ccccc1OCC(=O)NCc1ccccc1`, the compound was called inactive in assay [1], in assay [2] and in assay [3].
Consider `CC(C)NC(=O)N(C)C[C@@H]1Oc2c(NC(=O)C3CCCCC3)cccc2C(=O)N([C@@H](C)CO)C[C@@H]1C`, for which the result in assay [1] and in assay [3] was inactive. Moreover, in assay [2], the activity change, negative = cytotoxicity was 11.5% [at 6 µM].
Regarding `Cc1ccccc1NC(=O)C(NC1CCCCC1)C(C)C` (stereo unspecified), the call in assay [1], in assay [2] and in assay [3] was inactive.
On to `CC(=O)c1ccc(OCC(=O)NCc2ccc(F)cc2)cc1`, for which the compound was called inactive in assay [1], in assay [2] and in assay [3].
In the case of `CNC[C@@H]1Oc2c(NS(=O)(=O)c3ccc(Cl)cc3)cccc2C(=O)N([C@H](C)CO)C[C@H]1C`, the result in assay [1], in assay [2] and in assay [3] was inactive.
On to `COc1ccccc1NC(=O)c1cn(C)c(=O)c2cc(OC)c(OC)cc12`, for which the outcome in assay [1], in assay [2] and in assay [3] was inactive.
On to `CCCn1c(=S)[nH]c2cc(Cl)ccc21`, for which the result in assay [1], in assay [2] and in assay [3] was inactive.
With `O=C(C[C@H]1CC[C@H]2[C@@H](COC[C@H](O)CN2C(=O)Nc2ccc3c(c2)OCO3)O1)N1CCN(c2ccccc2)CC1`, the result in assay [1], in assay [2] and in assay [3] was inactive.
Consider `COc1cc(NC(=O)CN2CCN(S(=O)(=O)c3ccc(C(C)C)cc3)CC2)cc(OC)c1`, for which the call in assay [1], in assay [2] and in assay [3] was inactive.
Regarding `CNC(=O)CN(c1ccc(OC)cc1)S(=O)(=O)c1ccc(F)cc1`, the call in assay [1], in assay [2] and in assay [3] was inactive.
Consider `O=C(NC(=S)Nc1ccccc1[N+](=O)[O-])c1ccccc1`, for which the result in assay [1], in assay [2] and in assay [3] was inactive.
As to `Cc1cc(C)c(NC(=O)C2CCCN2C(=O)NC2CCCCC2)c(C)c1` (stereo unspecified), the call in assay [2] and in assay [3] was inactive.
Take `COc1cc2c(C(=O)N(C)c3cc(Cl)ccc3OC)cn(C)c(=O)c2cc1OC`: the call in assay [2] and in assay [3] was inactive.

The values are drawn from PubChem BioAssay.
